Source: PubChem BioAssay (EPA / NIEHS)
Values joined by “and” are separate entries in the source; they are usually repeats but may differ in a detail not shown here. Equal entries are not always repeated. Records with an inconclusive call do not appear. Active and inactive are the calls of the source. How the source made its calls: active means hit-call score of the fitted dose curve at least 0.9, where 1 is the maximum; inconclusive means response in the unintended direction; inactive means score below 0.9.

Legend:
[1] = Tanguay_ZF_120hpf_MORT_legacy: (Legacy) Oregon State University Tanguay Lab 120 Hour Post-fertilization zebrafish Assay for Mortality (AID 2283633)
In short: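 Brightfield scoring of embryo death (binary) at 24 and 120 hpf; static exposure 6–120 hpf, 28C, sealed and foil-covered. Pronase-dechorionated 5D wild-type larvae, single embryo per well. DMSO 0.64% v/v; trimethyltin chloride 5uM positive control.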

[2] = Tanguay_ZF_120hpf_YSE_legacy: (Legacy) Oregon State University Tanguay Lab 120 Hour Post-fertilization zebrafish Assay for Yolk Sac Edema (AID 2283634)
In short: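 Binary brightfield scoring of yolk sac edema at 120 hpf; DMSO baseline, gain-of-signal fitting. Dechorionated 5D larvae, one per well, static exposure 6–120 hpf, 28C, 0.64% DMSO. Dead embryos not scored.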

[3] = Tanguay_ZF_120hpf_AXIS_legacy: (Legacy) Oregon State University Tanguay Lab 120 Hour Post-fertilization zebrafish Assay for Body Axis Malformation (AID 2283635)
In short: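 Embryos: 5D wild-type, pronase-dechorionated 4 hpf; static exposure 6–120 hpf, 28C, sealed, dark, 1 embryo/well, 0.64% DMSO. 120 hpf axis malformation scored present/absent; dead embryos excluded. Analysed as gain of signal vs DMSO.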

[4] = Tanguay_ZF_120hpf_EYE_legacy: (Legacy) Oregon State University Tanguay Lab 120 Hour Post-fertilization zebrafish Assay for Eye Malformation (AID 2283636)
In short: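 Read-out is binary presence or absence of eye malformation, scored by brightfield microscopy at 120 hpf. Single larvae were exposed from 6 hpf in embryo medium containing 0.64% DMSO, with DMSO as baseline.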

[5] = Tanguay_ZF_120hpf_SNOU_legacy: (Legacy) Oregon State University Tanguay Lab 120 Hour Post-fertilization zebrafish Assay for Snout Malformation (AID 2283637)
In short: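 Snout malformation read as a yes/no call on brightfield images of 120 hpf larvae (Tropical 5D strain). Static exposure began at 6 hpf on dechorionated embryos in 0.64% DMSO, with gain of signal analysed versus DMSO controls.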

[6] = Tanguay_ZF_120hpf_JAW_legacy: (Legacy) Oregon State University Tanguay Lab 120 Hour Post-fertilization zebrafish Assay for Jaw Malformation (AID 2283638)
In short: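 Binary jaw-malformation calls at 120 hpf by brightfield imaging; DMSO (0.64% v/v) = baseline. Embryos: 5D wild-type, pronase-dechorionated, one per well from 6 hpf, static exposure, 28C, sealed, dark.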

[7] = Tanguay_ZF_120hpf_OTIC_legacy: (Legacy) Oregon State University Tanguay Lab 120 Hour Post-fertilization zebrafish Assay for Otic Vesicle Malformation (AID 2283639)
In short: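 Tropical 5D wild-type zebrafish embryos were exposed statically in sealed, foil-covered plates at 28C until 120 hpf, with 0.64% (vol/vol) DMSO final. Otic vesicle malformation was scored present/absent by brightfield microscopy, with DMSO as baseline.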

[8] = Tanguay_ZF_120hpf_PE_legacy: (Legacy) Oregon State University Tanguay Lab 120 Hour Post-fertilization zebrafish Assay for Pericardial Edema (AID 2283640)
In short: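 Static waterborne exposure, 5D wild-type embryos, 28C, to 120 hpf; final DMSO 0.64% (vol/vol). Binary PE call at 120 hpf by brightfield; fitted upward vs DMSO baseline. 5uM trimethyltin chloride as positive control.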

[9] = Tanguay_ZF_120hpf_BRAI_legacy: (Legacy) Oregon State University Tanguay Lab 120 Hour Post-fertilization zebrafish Assay for Brain Malformation (AID 2283641)
In short: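 Read-out: binary brain morphology call at 120 hpf (brightfield), fitted in gain-of-signal direction vs DMSO. Wild-type Tropical 5D embryos, static exposure, 28C, 0.64% DMSO final; 5uM trimethyltin chloride as positive control.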

[10] = Tanguay_ZF_120hpf_SOMI_legacy: (Legacy) Oregon State University Tanguay Lab 120 Hour Post-fertilization zebrafish Assay for Somite Malformation (AID 2283647)
In short: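 Binary brightfield scoring of somite defects at 120 hpf in 5D wild-type larvae; one dechorionated embryo per well, static exposure from 6 hpf, 28C, sealed and dark. Final DMSO 0.64%; trimethyltin chloride 5uM positive control.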

[11] = Tanguay_ZF_120hpf_PFIN_legacy: (Legacy) Oregon State University Tanguay Lab 120 Hour Post-fertilization zebrafish Assay for Pectoral Fin Malformation (AID 2283648);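 further: each larva judged yes or no for fin defect by brightfield with dead larvae skipped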
In short: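 5D WT zebrafish; pronase dechorionation 4 hpf; 1 embryo/well at 6 hpf; static exposure to 120 hpf, 28C, sealed, foil-covered; final DMSO 0.64% v/v; 5 uM trimethyltin chloride positive control; fin defect scored yes/no.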

[12] = Tanguay_ZF_120hpf_CFIN_legacy: (Legacy) Oregon State University Tanguay Lab 120 Hour Post-fertilization zebrafish Assay for Caudal Fin Malformation (AID 2283649)
In short: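 Dechorionated 5D wild-type zebrafish, static exposure 6–120 hpf, 28C, sealed and dark, 0.64% v/v DMSO final. Binary fin-malformation call at 120 hpf, brightfield; gain of signal vs DMSO baseline.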

[13] = Tanguay_ZF_120hpf_SWIM_legacy: (Legacy) Oregon State University Tanguay Lab 120 Hour Post-fertilization zebrafish Assay for Swim Bladder Malformation (AID 2283654);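 further: swim bladder malformation in each larva scored yes or no under brightfield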
In short: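 Embryos lacking chorions were exposed individually and statically to test chemical from 6 to 120 hpf at 28C, with 0.64% DMSO as vehicle. At 120 hpf, swim bladder malformation was recorded as present or absent by brightfield microscopy.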

[14] = Tanguay_ZF_120hpf_TRUN_legacy: (Legacy) Oregon State University Tanguay Lab 120 Hour Post-fertilization zebrafish Assay for Truncated Body (AID 2283655)
In short: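 Whole-embryo zebrafish screen: dechorionated 5D embryos, static exposure 6–120 hpf, 28C, sealed foil-covered plates, 0.64% DMSO. Binary truncation call; gain of signal versus DMSO baseline.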

[15] = Tanguay_ZF_120hpf_NC_legacy: (Legacy) Oregon State University Tanguay Lab 120 Hour Post-fertilization zebrafish Assay for Notochord and Tail Malformation (AID 2283656)
In short: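 Dechorionated 5D zebrafish, 1/well from 6 hpf; static exposure to 120 hpf, 28C, sealed, dark; final DMSO 0.64% v/v. NC scored binary (present/absent); dead embryos not scored. Fit vs DMSO baseline, gain direction.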

[16] = Tanguay_ZF_120hpf_TR_legacy: (Legacy) Oregon State University Tanguay Lab 120 Hour Post-fertilization zebrafish Assay for Touch Response (AID 2283667)
In short: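 5D WT embryos; static exposure to 120 hpf, 28C, sealed/dark; DMSO 0.64% v/v final. TR scored present/absent; dead embryos excluded. Pos ctrl 5uM trimethyltin chloride.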

[17] = Tanguay_ZF_120hpf_ActivityScore_legacy: (Legacy) Oregon State University Tanguay Lab 120 Hour Post-fertilization zebrafish Assay Score for Activity (AID 2283742);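 on AC50: dechorionated Tropical 5D wild-type zebrafish embryos held singly per well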
In short: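 Embryos are staged, enzymatically dechorionated at 4 hpf, placed individually at 6 hpf, then held in test chemical (0.64% DMSO) at 28C until 120 hpf. Mortality and malformations are scored by brightfield, with non-mortality endpoints skipped for dead embryos.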

[18] = molecular target: human Norepinephrine Transporter (NET), SLC6A2 (gene 6530) (UniProt P23975); experiment: NVS_TR_hNET: NovaScreen (NVS) Transporter Assay for human Norepinephrine Transporter (NET) (AID 2283377);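 further: cell-free membrane protein extracted from CHO cells expressing human NET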;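 on AC50: displacement of radioligand from human NET seen as loss of scintillation signal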
Sequence of human Norepinephrine Transporter (NET), SLC6A2 (gene 6530) (P23975 whole entry, looked up): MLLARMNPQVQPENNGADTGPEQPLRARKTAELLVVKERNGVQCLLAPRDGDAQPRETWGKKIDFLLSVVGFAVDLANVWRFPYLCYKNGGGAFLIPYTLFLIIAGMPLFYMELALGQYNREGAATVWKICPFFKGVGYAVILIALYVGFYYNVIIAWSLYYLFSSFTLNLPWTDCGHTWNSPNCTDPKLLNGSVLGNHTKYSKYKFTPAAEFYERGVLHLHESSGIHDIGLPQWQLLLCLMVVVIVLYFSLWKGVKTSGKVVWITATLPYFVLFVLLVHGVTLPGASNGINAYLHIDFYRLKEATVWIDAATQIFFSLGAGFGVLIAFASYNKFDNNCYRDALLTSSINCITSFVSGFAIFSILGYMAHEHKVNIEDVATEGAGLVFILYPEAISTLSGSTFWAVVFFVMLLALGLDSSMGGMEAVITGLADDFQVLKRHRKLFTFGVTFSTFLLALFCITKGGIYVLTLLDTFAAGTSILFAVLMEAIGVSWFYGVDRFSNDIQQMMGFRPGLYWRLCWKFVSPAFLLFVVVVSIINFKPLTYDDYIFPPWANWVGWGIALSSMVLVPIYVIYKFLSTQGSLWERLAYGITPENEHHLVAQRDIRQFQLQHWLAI
In short: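 Scintillation counts of filter-retained radioligand served as the readout, taken 1 h post-dosing in a cell-free CHO-derived system. Test chemicals ran first at 25 uM in duplicate; confirmed hits were retested across concentrations.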

[19] = molecular target: Glucocorticoid receptor (Homo sapiens) (UniProt P04150); experiment: NVS_NR_hGR: NovaScreen (NVS) Nuclear Receptor Binding Assay for human Glucocorticoid Receptor (GR) (AID 2283363);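 on AC50: activity is loss of specific radioligand binding signal relative to DMSO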
Sequence of Glucocorticoid receptor (Homo sapiens) (P04150 whole entry, looked up): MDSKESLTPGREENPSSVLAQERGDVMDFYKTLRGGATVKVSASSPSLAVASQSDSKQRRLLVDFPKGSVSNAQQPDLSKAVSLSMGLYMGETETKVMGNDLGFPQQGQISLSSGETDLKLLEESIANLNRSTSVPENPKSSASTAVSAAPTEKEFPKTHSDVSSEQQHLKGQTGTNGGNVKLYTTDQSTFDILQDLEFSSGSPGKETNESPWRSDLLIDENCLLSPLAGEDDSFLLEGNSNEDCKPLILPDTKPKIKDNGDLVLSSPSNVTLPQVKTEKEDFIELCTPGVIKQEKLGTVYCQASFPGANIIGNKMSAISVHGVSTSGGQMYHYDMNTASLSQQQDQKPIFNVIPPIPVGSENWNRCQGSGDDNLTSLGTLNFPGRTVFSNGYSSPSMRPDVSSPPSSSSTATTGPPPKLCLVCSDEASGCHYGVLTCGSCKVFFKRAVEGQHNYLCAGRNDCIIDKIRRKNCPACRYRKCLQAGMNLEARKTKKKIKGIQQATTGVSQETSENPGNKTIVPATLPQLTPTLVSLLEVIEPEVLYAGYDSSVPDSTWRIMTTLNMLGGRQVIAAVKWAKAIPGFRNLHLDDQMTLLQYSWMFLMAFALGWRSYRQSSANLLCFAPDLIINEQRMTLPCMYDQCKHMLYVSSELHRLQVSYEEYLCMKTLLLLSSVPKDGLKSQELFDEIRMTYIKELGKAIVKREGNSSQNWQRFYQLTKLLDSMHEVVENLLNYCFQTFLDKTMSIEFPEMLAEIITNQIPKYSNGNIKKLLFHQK
In short: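 Competitive displacement of a labelled ligand was measured on cell-free receptor preparations after 16 h exposure. Initial testing used 25 uM in duplicate with plate controls; confirmed actives went into concentration series.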

[20] = molecular target: chicken Estrogen Receptor (ESR1), ESR1 (gene 396099) (UniProt P06212); experiment: ATG_chERa_XSP1: Attagene TRANS-FACTORIAL Multi-Species (XSP1) HepG2 Assay for chicken Estrogen Receptor (ESR1) (AID 2283779)
Sequence of chicken Estrogen Receptor (ESR1), ESR1 (gene 396099) (P06212 whole entry, looked up, the tested form may be a part): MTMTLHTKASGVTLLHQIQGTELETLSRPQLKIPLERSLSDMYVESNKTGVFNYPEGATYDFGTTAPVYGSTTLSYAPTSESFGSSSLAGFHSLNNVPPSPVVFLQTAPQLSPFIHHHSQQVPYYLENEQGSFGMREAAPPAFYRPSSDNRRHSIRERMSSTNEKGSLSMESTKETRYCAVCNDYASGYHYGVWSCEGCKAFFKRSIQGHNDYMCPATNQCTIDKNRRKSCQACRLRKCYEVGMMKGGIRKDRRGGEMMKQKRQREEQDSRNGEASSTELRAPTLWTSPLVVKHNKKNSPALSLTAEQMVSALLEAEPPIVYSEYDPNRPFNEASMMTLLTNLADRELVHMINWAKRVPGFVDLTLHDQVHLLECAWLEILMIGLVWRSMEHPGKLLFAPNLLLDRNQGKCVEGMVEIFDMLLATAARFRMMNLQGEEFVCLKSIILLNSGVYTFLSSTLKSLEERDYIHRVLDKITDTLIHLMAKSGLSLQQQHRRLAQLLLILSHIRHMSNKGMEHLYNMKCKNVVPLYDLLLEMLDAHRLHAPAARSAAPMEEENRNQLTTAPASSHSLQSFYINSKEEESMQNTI
In short: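 Human liver HepG2, transient MRTU transfection (NR-Gal4 chimeras, GAL4-UAS reporters); 24 h compound exposure; 3 nM 6-alpha-fluorotestosterone in medium. Total RNA → RT-PCR → 6-FAM primer extension → HpaI → CE. Positive direction vs DMSO baseline.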

Measured: AC50

O=C(CCl)c1ccccc1
active: [17] 1.45 µM
not listed: [18] | [19] | [20]
inactive: all other assays above

O=[N+]([O-])c1ccc(Cl)cc1
not listed: [19] | [20]
inactive: all other assays above

CC(C)(c1cc(Cl)c(O)c(Cl)c1)c1cc(Cl)c(O)c(Cl)c1
active: [19] 544 nM and 146 nM | [20] 24.3 µM

CC(C)CCCCCCCOC(=O)c1ccccc1C(=O)OCCCCCCCC(C)C
inactive: [20]

CC(C)(C)C(O)C(Oc1ccc(-c2ccccc2)cc1)n1cncn1 (stereo not given)
active: [18] 25 µM
inactive: [19]

CC(=O)c1cc2c(cc1C)C(C)(C)C(C)CC2(C)C (stereo not given)
active: [20] 59.7 µM

O=c1c2ccccc2c(=O)c2c1cc(Cl)c1[nH]c3c([nH]c12)c(Cl)cc1c(=O)c2ccccc2c(=O)c13
active: [19] 12.9 µM

N#CCCCCC#N
not listed: [18] | [19] | [20]
inactive: all other assays above

CC(=O)/C=C/c1ccccc1
active: [18] 19.9 µM
